Mdm2-MdmX inh = disrupts the human Mdm2-MdmX interaction. SaOS-2 split-luciferase Mdm2/MdmX complementation, luminescence. inhibition, % at 8 µM. 330,000 tested, 3% active. AID 485346;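 active means inhibition of at least 50% at 8 µM in the primary screen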
A1 inh = inhibitors of the anti-apoptotic protein A1, read as caspase activation | MEF A1-2A-BIM cells, Caspase-Glo 3/7 luminescence, 3 h; percent of clofoctol response, vehicle zero | caspase activation, % (test concentration not listed) | 330,000 tested, 0.066% active;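 active means over half of replicate activation scores above 10%, or exactly half above 10 with the replicate mean above 10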
CSC inhib = blocks cancer stem cells | cancer stem cell-like cells viability, luminescence | 300,000 tested, 1.1% active | inhibition, % at 7.5 µM; in the data active means inhibition above about 75%; tested in HMLE shEcad cells
Beta cell apopt = beta cell apoptosis inhibition; INS-1E cytokine-induced death, ATP luminescence, 48 h; percent of positive-control rescue, neutral wells zero; protection from apoptosis, % (no concentration beside the values); 300,000 tested, 0.8% active; AID 435005;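 active means Every replicate reaches about 75%, or at least half do and their mean reaches it too, limit read from the data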;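 further: 0% = cytokine-treated negative control wells and 100% = positive control rescue; higher means more ATP so stronger rescue from cytokine killing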
aSyn 5UTR inh = 5' untranslated region of α-synuclein, MLPCN primary screen. inhibition, % (tested at 7.5 µM). alpha-synuclein 5'UTR reporter, inhibitor activity. 300,000 tested, 0.82% active; in the data active means inhibition above about 60%;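 further: H4 neuroglioblastoma cells stably carrying SNCA 5'UTR luciferase fusion; 0% = DMSO wells and 100% = positive control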
Mdm2-MdmX conf = human Mdm2/MdmX binding inhibition, confirmed | 10,000 tested, 55% active | luminescent assay | shares compounds with Mdm2-MdmX inh | inhibition, % at 8 µM | AID 489028; in the data active means inhibition above about 40%
FLuc counter = full-length luciferase inhibition in Mdm2/MdmX counter-screen. shares compounds with Mdm2-MdmX inh. 6,200 tested, 77% active. SaOS-2 full-length luciferase counterscreen, luminescence. inhibition, % at 8 µM;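 active means mean inhibition at 8 µM reaching about 37%, which flags the compound as non-specific, limit read from the data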;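 further: p53-null SaOS-2 cells with luciferase driven by a doxycycline-inducible promoter; compound on cells about two nights before reading with doxycycline added after day one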
* = called active by the depositor; ? = inconclusive; / = not tested or not shown. The list is not random: actives were taken first. Their share in the collection is about 4.1%.

SMILES	Mdm2-MdmX inh	A1 inh	CSC inhib	Beta cell apopt	aSyn 5UTR inh	Mdm2-MdmX conf	FLuc counter
COc1cc(-c2nc(-c3ccc(NC(=O)c4ccc5c(c4)OCO5)cc3)no2)cc(OC)c1OC	83*	-7	30	12	7	77*	44*
CCC(CO)NCc1ccc(OCC(O)c2ccccc2)c(OC)c1 (stereo not given)	-2	1	35	10	1	/	/
CCc1ccccc1NC(=O)CN(C)C(=O)Cn1ncc(Cl)c(Cl)c1=O	/	?	56	-6	-63	/	/
CCOC(=O)[C@H]1[C@H]2COc3ccc(Br)cc3[C@@H]2N2C(=O)c3ccc(Cl)cc3NC(=O)[C@@]12C	54*	1	33	3	/	34	/
Cc1cccc(C(=O)C2CCN(S(=O)(=O)c3cccc(C(=O)O)c3)CC2)c1	-10	/	/	/	-3	/	/
Cc1ccc(-c2[nH]c3cc(C(N)=O)ccc3c(=O)c2O)cc1	34	-1	/	-4	-21	/	/
COc1ccc(CNC(=O)CN(c2ccc(OC)cc2)S(=O)(=O)c2c(C)nn(C)c2C)cc1	10	-1	-10	3	10	/	/
Cc1nn(C)cc1S(=O)(=O)Nc1ccccc1Br	-20	-1	-3	-5	4	/	/
C=CCNc1oc(-c2ccc(Cl)cc2)nc1C#N	50*	/	/	/	/	5	/
Cc1nn(-c2cccc(C(F)(F)F)c2)c(Cl)c1/C=N/Nc1cccc(C(=O)O)c1	/	-4	25	13	-108	/	/
O=C(NC1CCCc2c1cnn2-c1ccccc1F)c1ccccn1 (stereo not given)	86*	-1	49	0	53	72*	29
CN(C)c1ccc(C2Nc3ccccc3C(=O)N2NS(C)(=O)=O)cc1 (stereo not given)	14	0	-11	-6	-16	/	/
Cc1cc(C)n(Cc2ccc(NC(=O)c3nn(C)cc3[N+](=O)[O-])cc2)n1	71*	-1	45	-64	-10	52*	59*
CCCOc1ccc(-c2nc(C#N)c(NCCCn3ccnc3)o2)cc1	27	0	45	10	-16	/	/
Cc1cccc(C(=O)OCC(=O)NC(C)CCc2ccccc2)c1O (stereo not given)	10	0	-3	0	-10	/	/
COc1ccc(CN2C(=O)c3cccc4cccc2c34)cc1F	37	0	46	-1	20	/	/
N/C(=N\OC(=O)c1ccc(F)cc1)c1ccc(Br)cc1	51*	-1	-2	1	-143	-11	/
OC(COCC(F)(F)C(F)(F)C(F)(F)C(F)F)Cn1c2ccc(Cl)cc2c2cc(Cl)ccc21 (stereo not given)	95*	0	116*	/	-32	28	/
C/C(=N\NC(=S)Nc1ccc(F)cc1)c1ccc2c(c1)OCCO2	64*	0	76*	11	-80	62*	56*
COc1ccc(C[C@H]2CN3C(=NC[C@H]3Cc3ccccc3)N2CCNC(=O)c2ccc(C)c(Br)c2)cc1	95*	3	31	6	28	55*	37*
C[C@H](CO)N1C[C@H](C)[C@@H](CN(C)S(=O)(=O)c2ccc(F)cc2)Oc2c(NC(=O)Nc3ccc(C(F)(F)F)cc3)cccc2C1=O	48	0	19	11	/	/	/
O=C(Nc1ccc(Cl)c(Cl)c1)NC1CCS(=O)(=O)C1 (stereo not given)	-4	1	0	3	8	/	/
CCOC(=O)N1CCC(NC(=O)c2ccc3c(c2)N=C(CC)c2cc(C)ccc2S3)CC1	61*	1	54	17	9	69*	52*
COc1ccc(C=C2C=C(C(C)(C)C)C(=O)C(C(C)(C)C)=C2)cc1OC	100*	11*	?	-4	0	18	/
Cc1c(C(=O)Nc2ccc(Cl)cc2)c2ccccn2c1C(=O)c1ccc([N+](=O)[O-])cc1	15	0	-3	0	3	/	/
SMILES	Mdm2-MdmX inh	A1 inh	CSC inhib	Beta cell apopt	aSyn 5UTR inh	Mdm2-MdmX conf	FLuc counter
Cc1ccc(-c2nc(C3CCN(S(=O)(=O)c4ccc(C(F)(F)F)cc4)CC3)no2)cc1	56*	1	9	-1	6	3	/
Cc1cc(C(=O)Nc2cccc3c2O[C@@H](CN(C)S(C)(=O)=O)[C@H](C)CN([C@@H](C)CO)C3=O)n(C)n1	-39	/	/	/	/	/	/
CN(C)c1ccc(-c2nn3c(-c4cccnc4)nnc3s2)cc1	45	1	3	3	-9	/	/
Cc1nc(SCC(=O)Nc2nc3ccccc3s2)c(C#N)c(C)c1C	100*	-2	18	14	100*	100*	53*
C/C=C1\COC(C(=O)NCc2ccccc2)(C(F)(F)F)C=C1C=C1CCCCC1 (stereo not given)	21	1	1	0	-2	/	/
CC(C)(C)C(=O)Nc1ccc(NC(=O)c2ccco2)nc1	90*	-1	2	2	102*	92*	58*
Cc1ccc2oc(Nc3nc(-c4ccccc4)cc(=O)[nH]3)nc2c1	97*	/	/	/	-45	21	/
CCN(CC)CCN(C(=O)Cn1nnc(-c2ccc(OC)c(OC)c2)n1)C(C(=O)NC1CCCC1)c1ccc(F)cc1 (stereo not given)	75*	0	12	3	-5	25	/
O=C(O)c1cc(-c2cccs2)nn1-c1cccc(Cl)c1	-6	0	-9	-1	25	/	/
COc1ccc(C2=Nn3c(nnc3-c3ccccc3F)SC2)cc1OC1CCOC1 (stereo not given)	70*	-1	41	10	/	63*	33
COc1ccc(Cc2nnc(NC(=O)Nc3ccc(C)cc3)s2)cc1OC	29	0	-6	-4	-57	/	/
CN[C@H](C)C(=O)NC[C@H]1O[C@@H](n2cnc3c(N)ncnc32)[C@H](O)[C@@H]1O	15	/	/	/	/	/	/
CC(C)n1nc(Cc2cccc3ccccc23)c(C#N)c1N	17	0	1	-7	11	/	/
COCCNC(=O)c1ccc(CN2CCC(Cc3ccccc3)CC2)cc1	-30	0	-10	3	8	/	/
CN(C)S(=O)(=O)c1cccc(C(=O)Nc2ccccc2C(=O)NC2CC2)c1	17	0	5	-5	/	/	/
CC(C)(C)NC(=O)C(c1ccc(-c2ccccc2)cc1)N(C[C@H]1CC[C@@H]([C@@H]2CC[C@H](CO)O2)O1)C(=O)c1ccc(C(C)(C)C)cc1 (stereo not given in full)	68*	/	/	/	/	0	/
Cc1oc(-c2ccccc2)nc1C(=O)O	77*	0	-11	-8	-23	-20	/
CN(C)CCCN(C(=O)c1ccc2c(c1)CCCC2)c1nc2cc3c(cc2s1)OCO3	64*	2	8	2	28	49*	56*
Oc1ccc2ccccc2c1/C=N/Nc1ccccc1	9	0	41	2	-42	/	/
